{
  "source": "PubChem BioAssay (Tox21)",
  "note": "Results filed as inconclusive are left out. Where a call stands in place of a potency, no number is given. The source made the active and inactive calls. Calls follow the shape of the dose curve; as a rule, active = well fitted activation curve with a large enough effect in the signal ratio in the repeat runs (not every such curve was filed as active); inconclusive = weak or mixed curves, or effect the other way; inactive = no such curve, though single readings can be large or run the other way; the % refers to the signal ratio.",
  "data": [
    {"test": "qHTS assay for small molecule agonists of the antioxidant response element (ARE) signaling pathway (AID 743202)", "conditions": "HepG2 ARE-bla reporter, beta-lactamase FRET, 16 h; series mostly up to 73.3 µM", "description": "U.S. Tox21 Program National Center for Advancing Translational Sciences [NCATS] NIH Chemical Genomics Center [NCGC] U.S. Environmental Protection Agency [EPA] National Institutes of Environmental Health Sciences [NIEHS] National Toxicology Program [NTP] U.S. Food and Drug Administration [FDA] Tox21 Assay Overview: Oxidative stress has been implicated in the pathogenesis of a variety of diseases ranging from cancer to neurodegeneration. The antioxidant response element (ARE) signaling pathway plays an important role in the amelioration of oxidative stress. The CellSensor ARE-bla HepG2 cell line (Invitrogen) can be used for analyzing the Nrf2/antioxidant response signaling pathway. Nrf2 (NF-E2-related factor 2) and Nrf1 are transcription factors that bind to AREs and activate these genes. The CellSensor ARE-bla Hep G2 cell line contains a beta-lactamase reporter gene under control of the Antioxidant Response Element (ARE) stably integrated into HepG2 cells. The activation of the report gene under culture conditions can be detected by fluorescence intensity. This cell line has been used to screen the Tox21 10K compound library to identify agonists that induce oxidative stress.\nTox21 Assay Protocol Summary: The ARE-bla cells were dispensed at 2,000 cells/5 ul/well in 1536-well black wall/clear bottom plates using a Multidrop dispenser. After the assay plates were incubated at a 37 C/5% CO2 incubator for 5 hours, 23 nL of compounds dissolved in DMSO, positive controls or DMSO only was transferred to the assay plate by a pin tool. The plates were incubated at 37 C for 16 hours. After 1 uL of LiveBLAzer B/G FRET substrate was added using a Flying Reagent Dispenser, the plates were incubated at room temperature for 2 hours, and fluorescence intensity was measured by an Envision plate reader.", "values": [
      {"smiles": "CN(C)CCCNCCCN(C)C", "Potency": "inactive"},
      {"smiles": "NC(=O)c1cn(Cc2c(F)cccc2F)nn1", "Potency": "inactive"},
      {"smiles": "O=C(O)CCCl", "Potency": "inactive"},
      {"smiles": "C[C@@H]1CCN(C(=O)[C@H](CCCN=C(N)N)NS(=O)(=O)c2cccc3c2NC[C@H](C)C3)[C@@H](C(=O)O)C1", "Potency": "inactive"},
      {"smiles": "O=C1CCCCCCCCCCCN1", "Potency": "inactive"},
      {"smiles": "C=COCC1CCC(CO)CC1", "note": "(stereo not given)", "Potency": "inactive"},
      {"smiles": "O=C[C@H](O)[C@@H](O)[C@H](O)[C@H](O)CO", "Potency": "inactive"},
      {"smiles": "CC(=O)CC(C)C", "Potency": "inactive"},
      {"smiles": "O=C(O)COc1nn(Cc2ccccc2)c2ccccc12", "Potency": "inactive"},
      {"smiles": "O=c1cc(CO)occ1O", "Potency": "inactive"},
      {"smiles": "NC(=O)Nc1ccccc1", "Potency": "inactive"},
      {"smiles": "CC(C)(C)NCCNC(C)(C)C", "Potency": "inactive"},
      {"smiles": "C[N+](C)(C)CCCCCC[N+](C)(C)C", "Potency": "inactive"},
      {"smiles": "CC(C)CNCC(C)C", "Potency": "inactive"},
      {"smiles": "CCCN(CCC)CCc1cccc2c1CC(=O)N2", "Potency": "inactive"},
      {"smiles": "NS(=O)(=O)c1cc(C(=O)O)cc(N2CCCC2)c1Oc1ccccc1", "Potency": "inactive"},
      {"smiles": "CCCN1CCCC[C@H]1C(=O)Nc1c(C)cccc1C", "Potency": "inactive"},
      {"smiles": "ClC(Cl)(Br)Br", "Potency": "inactive"},
      {"smiles": "COc1ccc2c(c1)CCCC2=O", "Potency": "inactive"},
      {"smiles": "O=C(O)CN(CCOCCOCCN(CC(=O)O)CC(=O)O)CC(=O)O", "activation": "8.1% [at 0.756 µM] (inactive)"},
      {"smiles": "CCCCCCCCCCCCN(CCCCCCCCCCCC)CCCCCCCCCCCC", "Potency": "inactive"},
      {"smiles": "COC(=O)c1ccc(C)cc1C1=NC(C)(C(C)C)C(=O)N1", "note": "(stereo not given)", "Potency": "inactive"},
      {"smiles": "CC1=CC(C)C(C=O)CC1", "note": "(stereo not given)", "Potency": "inactive"},
      {"smiles": "CN(C)CCCN1c2ccccc2CCc2ccc(Cl)cc21", "Potency": "inactive"},
      {"smiles": "COc1nc(N)nc2c1ncn2[C@@H]1O[C@H](CO)[C@@H](O)[C@@H]1O", "Potency": "inactive"},
      {"smiles": "CC(C)=CCCC(C)CC(=O)O", "note": "(stereo not given)", "Potency": "inactive"},
      {"smiles": "CO[Si](CCCOCC1CO1)(OC)OC", "note": "(stereo not given)", "Potency": "inactive"},
      {"smiles": "CC(=O)Nc1c(I)cc(I)c(C(=O)O)c1I", "Potency": "inactive"},
      {"smiles": "Nc1cc(=O)[nH]c(N)n1", "Potency": "inactive"},
      {"smiles": "CCCc1cc(C(N)=S)ccn1", "Potency": "inactive"},
      {"smiles": "CC(=O)OCC(=O)[C@@]1(O)CCC2C3CCC4=CC(=O)CC[C@]4(C)C3[C@@H](O)C[C@@]21C", "note": "(stereo not given in full)", "Potency": "inactive"},
      {"smiles": "CC[N+](C)(C)c1cccc(O)c1", "Potency": "inactive"},
      {"smiles": "Nc1c[n+](N2CCOCC2)no1", "Potency": "inactive"},
      {"smiles": "Cc1cnc(NS(=O)(=O)c2ccc(N)cc2)nc1", "Potency": "inactive"},
      {"smiles": "C=CCS(=O)(=O)O", "Potency": "inactive"},
      {"smiles": "CN1CC(=O)NC1=N", "Potency": "inactive"},
      {"smiles": "OCCOc1ccc(OCCO)cc1", "Potency": "inactive"},
      {"smiles": "CCO[Si](CCC1CCC2OC2C1)(OCC)OCC", "note": "(stereo not given)", "Potency": "inactive"},
      {"smiles": "C1CN(CCOCCN2CCOCC2)CCO1", "Potency": "inactive"},
      {"smiles": "O=c1[nH]c(=O)n([C@H]2C[C@H](O)[C@@H](CO)O2)cc1I", "Potency": "inactive"}
    ]}
  ]
}
